Among the data in PubChem BioAssay AID624126 (The Scripps Research Institute Molecular Screening Center, 2012) are activation values, retold here.

In all, about 360,000 compounds went through this assay and about 1,400 (0.39%) were called active. This excerpt belongs to a sample that is enriched for actives. A number with no mark means an inactive call.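 The calls were made as follows: active = activation above its plate's cutoff, the mean activation of sample wells plus 3 SD; inactive = the rest.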

This assay deals with Muscarinic acetylcholine receptor M4 (Homo sapiens) (UniProt P08173). The experiment in a line: CHRM4 PAMs potentiating acetylcholine calcium signal – CHO-K1 cells, Fluo-8 calcium fluorescence, primary screen (AID 624126). Conditions: CHO-K1 hM4/Gqi5, Fluo-8 calcium fluorescence, ACh EC20; at 3 µM; active compounds read high; 0% = ACh EC20, 100% = maximal ACh.
Chain of Muscarinic acetylcholine receptor M4 (Homo sapiens) (P08173 whole entry, looked up): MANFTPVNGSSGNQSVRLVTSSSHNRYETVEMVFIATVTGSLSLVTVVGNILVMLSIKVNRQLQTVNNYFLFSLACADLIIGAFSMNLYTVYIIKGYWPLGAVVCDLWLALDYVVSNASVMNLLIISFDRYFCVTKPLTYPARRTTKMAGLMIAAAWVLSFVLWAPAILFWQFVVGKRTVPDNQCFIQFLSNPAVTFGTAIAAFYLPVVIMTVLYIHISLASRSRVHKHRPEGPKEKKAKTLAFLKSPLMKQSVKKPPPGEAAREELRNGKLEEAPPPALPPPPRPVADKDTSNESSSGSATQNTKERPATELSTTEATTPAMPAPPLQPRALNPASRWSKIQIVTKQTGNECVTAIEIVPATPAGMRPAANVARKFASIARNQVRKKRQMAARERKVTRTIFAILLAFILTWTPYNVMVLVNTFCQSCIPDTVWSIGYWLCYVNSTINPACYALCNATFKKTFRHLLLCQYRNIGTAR
With `NC(=S)Nc1c(Cl)cccc1Cl`, the activation was 43.9% (active). Take `COc1ccc(C(=O)C2CCCN(C(=O)c3ccc(OC)o3)C2)c(C)c1` (stereo not drawn): the activation is -1.21%. With `CN(CC(=O)NCCc1ccc(S(N)(=O)=O)cc1)CC(=O)Nc1ccc(F)c(F)c1F`, the activation is 0.07%. For the molecule `Cn1c(SCC(=O)c2ccc(F)cc2)nnc1-c1ccccn1`, the activation was -3.85%. For `Cc1c(C=O)c2ccccc2n1CC(=O)O`, the activation is 4.05%. As to `COc1cccc(NC(=O)C2CCCN(c3ncnc4c3nc3n4CCCCC3)C2)c1` (stereo not drawn), the activation is -6.71%. As to `Cc1cc(C)c(S(=O)(=O)c2ccccc2)c(OC(=O)c2c(F)cccc2Cl)n1`, the activation was 1.34%. Consider `Cc1cccc(-c2c(NC(=O)c3ccco3)oc3ccc(Cl)cc3c2=O)c1`, for which the activation was 7.81%. The result for `CC(C)(C)CC(=O)Nc1nnc(SCC(=O)NCc2cccs2)s1` reads -0.98%; that for `COc1ccc2nc(C)cc(Nc3cccc(C(=O)O)c3)c2c1`, -1.48%; that for `CCc1cc(C(=O)Nc2nnc(C3CC3)s2)sc1C`, 6.5%. In the case of `CCN(CC)S(=O)(=O)c1ccc(NC(=O)c2cccnc2Cl)c(NC(=O)c2cccnc2Cl)c1` it was 2.53%. Consider `COc1ccc(CCNC(=O)COC(=O)c2cc(=O)c3ccccc3o2)cc1`, for which the activation was 26.3% (active). In the case of `CCc1ccccc1NC(=O)CCOc1ccccc1`, the activation was -7.57%.

Regarding `CCOc1ccccc1C1NC(=O)NC(C)=C1C(=O)OCc1ccco1` (stereo not drawn), the activation was -5.48%. The result for `CCOc1cc(C(C(=O)NCC2CCCO2)N(C(=O)Cn2nnc3ccccc32)c2cccc(OC)c2)ccc1O` (stereo not drawn) reads 44.7% (active); that for `COc1cccc(CN(C)CC(=O)Nc2sc3c(c2C#N)CCC3)c1`, -0.97%; that for `CCCOc1ccc(C2=CSC3=NCCN23)cc1Cl`, 15.8% (active). Regarding `OC[C@@H]1CN(Cc2ccc(Cl)cc2)C[C@H](n2cnc3c(NCc4ccncc4)ncnc32)O1`, the activation was -0.98%. As to `CN(Cc1ccccc1)C(=O)c1ccc(NC2=NC3CS(=O)(=O)CC3S2)cc1` (stereo not drawn), the activation is -4.53%.

Regarding `COCCn1c(SCC(=O)Nc2ccc3c(c2)CCC3)nc2ccccc2c1=O`, the activation is -0.72%. The result for `CN(C)C(=O)N1CCNCC1` reads 4.12%; that for `CCCCCCn1cc(C(=O)O)c(=O)c2cc(F)c(N3CCCCC3)cc21`, -1.05%. In the case of `COc1ccc(-n2c(C)cc(C(=O)CN3C(=O)NC4(CCc5ccccc54)C3=O)c2C)cc1` (stereo not drawn) it was -7.44%; in that of `COCCNc1ncnc2c1ncn2[C@H]1CN(Cc2ccc(OC)cc2)C[C@@H](CO)O1`, 16.3% (active); in that of `CCN(CC)S(=O)(=O)c1ccc2c3c(cccc13)C(=O)S2`, -6.1%. The result for `N#CCSc1ccccc1NC(=O)CN1C(=O)NC(CCc2ccccc2)C1=O` (stereo not drawn) reads 1.07%; that for `Cc1cc(C)c(C)c(S(=O)(=O)N2CCN(C(=O)c3ccc4c(=O)n5c(nc4c3)CCC5)CC2)c1C`, -1.12%. For the molecule `COc1cc(/C=C/C(=O)N2CCc3ccccc3C2)cc(OC)c1OC`, the activation was -4.53%. In the case of `CCc1cccc(NC(=O)COC(=O)c2cc(=O)c3ccccc3o2)c1` it was 10.9%. The result for `CSc1ncccc1C(=O)Nc1cccc(S(=O)(=O)N2CCOCC2)c1` reads 7.64%; that for `O=C1CSc2ccc(S(=O)(=O)NCc3ccccc3)cc2N1`, 0.62%; that for `O=C(c1[nH]ncc1-c1ccc(Cl)cc1)C1CO1` (stereo not drawn), -6.34%. In the case of `Cc1cc(NC(=O)C(C)SCC(=O)Nc2cccc(S(=O)(=O)N3CCCCCC3)c2)no1` (stereo not drawn), the activation was -6.44%. `CC(C(=O)NCCc1ccc(S(N)(=O)=O)cc1)N1C(=O)CC(C)(C)Sc2ccccc21` (stereo not drawn): the activation was -2.13%.

As for `CC(C)Cn1c(N)c(C(=O)COC(=O)CN2C(=O)C3CC=CCC3C2=O)c(=O)n(C)c1=O` (stereo not drawn), the activation was -2.93%. As for `CCc1ccccc1OCC(=O)Nc1ccc2c(c1)OCCO2`, the activation was -2.66%. In the case of `CCCCN1C(=O)c2ccc(C(=O)Nc3ccc(S(=O)(=O)N(C)C)cc3)cc2C1=O` it was -10.2%.

Turning to `Cc1ccc(N(C(=O)c2ccc(CN3CCOCC3)o2)C(C(=O)NCCC(C)C)c2cccs2)c(C)c1` (stereo not drawn), the activation is 9.68%.

For the molecule `Cc1ccc(C(=O)NCC(=O)NCc2cc(=O)n(C)c(=O)n2C)cc1`, the activation is -0.97%. In the case of `Cn1c(NC(=O)c2ccco2)c(-c2ccccc2Cl)c(=O)c2ccccc21` it was 31% (active); in that of `COC(=O)c1cc(C(=O)OCC(=O)Nc2cc(C)on2)cc([N+](=O)[O-])c1`, 19.2%; in that of `CC(C)c1cccc(C(C)C)c1Nc1cn[nH]c1`, 28.5% (active). On to `CCN1CCC2(CCN(Cc3cn[nH]c3-c3ccc(OC)c(F)c3)C2)C1` (stereo not drawn), for which the activation is 16.5%.

Regarding `CC(=O)NCC(=O)N(C)C(C(=O)Nc1ccc2c(c1)OCCO2)c1ccccc1` (stereo not drawn), the activation was 16.8% (active). Take `O=C1C=C(c2ccc(Cl)cc2)C(=O)N1Nc1ccccc1`: the activation is -7.82%. As for `CC[C@]1(O)CC2CN(CCc3c([nH]c4ccccc34)[C@@](C(=O)OC)(c3cc4c(cc3OC)N(C=O)[C@H]3[C@@](O)(C(=O)OC)[C@H](OC(C)=O)[C@]5(CC)C=CCN6CC[C@]43[C@@H]65)C2)C1` (stereo partly drawn), the activation was -0.6%. On to `Cc1ccc(C(C(=O)NCc2ccco2)N(CC2CCCO2)C(=O)Cn2nnc3ccccc32)cc1` (stereo not drawn), for which the activation was 4.26%. In the case of `CCOc1ccc(NC(=O)[C@H](C)NC(=O)C2CC(=O)N(c3ccc(OC)cc3)C2)cc1` (stereo partly drawn), the activation was 17.5% (active). As for `Cc1nnc(SC(C(=O)Nc2cc(Cl)cc(Cl)c2)c2ccccc2)[nH]c1=O` (stereo not drawn), the activation is -2.22%. With `COc1ccc(-c2oc3ncn(Cc4ccco4)c(=N)c3c2-c2ccc(OC)cc2)cc1`, the activation was -6.61%. As for `Cc1sc2ncnc(N3CCC(C(=O)Nc4ccc(F)cc4Cl)CC3)c2c1C`, the activation was 45% (active). `COc1ccc(C(=O)Nc2ccc(S(=O)(=O)Nc3onc(C)c3C)cc2)cc1OC`: the activation is 31.2% (active). As for `CCOC(=O)c1sc(/N=C/Nc2nc(C)c(C(=O)OCC)s2)nc1C`, the activation was 39% (active). In the case of `O=S(=O)(Nc1ncccn1)c1ccc(NS(=O)(=O)c2cccc(Cl)c2Cl)cc1` it was 3.83%; in that of `CN(CC(=O)NCc1ccc2c(c1)OCO2)CC(=O)Nc1ccc(F)c(F)c1F`, -5.56%. With `CC(C)(C)N1CC(c2nc3ccccc3n2Cc2ccc(F)cc2)CC1=O` (stereo not drawn), the activation is -1.38%. For the molecule `Cn1c2ccccc2c(=O)c2c(=O)n(Cc3ccco3)c(COc3ccccc3)nc21`, the activation was 21.8% (active). For the molecule `CCN(C(=O)COC(=O)c1ccc(COc2ccc3c(C)cc(=O)oc3c2)cc1)C1CCS(=O)(=O)C1` (stereo not drawn), the activation is -5.76%. `Cc1sc2ncnc(N3CCC(C(=O)Nc4nc5ccc(Cl)cc5s4)CC3)c2c1C`: the activation was 7.24%. `CC(C)N=C1CCCC1C(=S)SSC(=S)C1CCCC1=NC(C)C` (stereo not drawn): the activation was 7.38%.

Take `Cc1ccc(S(=O)(=O)N2CCCCC2)cc1C(=O)N1CCN(CCO)CC1`: the activation was 7.4%.

Consider `O=C1CN(C(=O)CN2C(=O)NC3(CCCCC3)C2=O)c2ccccc2N1`, for which the activation is 3.42%. In the case of `COc1cccc(NC(=O)Cn2c3ccccc3c3nc4n(c(=O)c32)CCS4)c1` it was 7.32%; in that of `Cn1c(-c2ccc(C(=O)c3ccccc3)s2)nc2ccccc21`, 0.98%. The result for `O=C1c2cccc3cccc(c23)C(=O)N1c1cccc(O)c1` reads -10.1%; that for `COc1ccc(/C(N)=N/OC(=O)CCCc2ccccc2)cc1`, 1.71%. In the case of `CCOC(=O)C1CCN(C(=O)/C=C/c2cc(OC)c(OC)c(OC)c2)CC1` it was 0.77%.

On to `C/C(CC(=O)Nc1ccc(C)cc1C)=N\NC(=O)C(C)C`, for which the activation is 2.54%.

As to `C/C(=N\NC(=O)c1cccc([N+](=O)[O-])c1)c1cccnc1`, the activation is 1.53%. Regarding `COc1cc2c(cc1OC)CN(C(C)C(=O)Nc1cccc(S(=O)(=O)N3CCOCC3)c1)CC2` (stereo not drawn), the activation is 1.73%.

With `O=C1c2cccc3cc(Br)cc(c23)C(=O)N1Nc1ccccc1`, the activation was 21.6% (active). The result for `CC(=O)c1c(C)[nH]c(C(=O)N2CCN(S(=O)(=O)c3ccc(F)c(F)c3)CC2)c1C` reads 1.38%; that for `Cc1ccc(C)c(NC2=NCC(=O)N2c2ccc3c(c2)OCCO3)c1`, -2.16%; that for `Cc1ccc(C(c2sc3nc(C)nn3c2O)N2CCN(c3ccccc3)CC2)cc1` (stereo not drawn), 4.41%.

Consider `O=C(CCC(=O)OCC(F)(F)C(F)F)NCc1ccccc1`, for which the activation was -1.61%. In the case of `O=C(Nc1ccc(F)cc1)C1CCCN(S(=O)(=O)c2ccc(-n3cnnn3)cc2)C1` (stereo not drawn), the activation is 8%. `CCCCNC(=O)c1cn(CC)c2cc(N3CCN(C(=O)c4ccco4)CC3)c(F)cc2c1=O`: the activation is 18% (active).

For `COCCn1c(SCC(=O)N2CCCCCC2)nc2c(c1=O)SCC2`, the activation is 28% (active). In the case of `Cn1nnc(NC(=S)NC(=O)c2ccccc2)n1`, the activation is 22.4%. As to `O=C(c1cnccn1)N1CCN(S(=O)(=O)c2cccc(Cl)c2)CC1`, the activation was 1.28%. The result for `O=[N+]([O-])c1ccc(N2CCN(S(=O)(=O)c3ccc4ccccc4c3)CC2)cc1NCc1ccco1` reads 14%. As to `CC(=O)c1ccc(S(=O)(=O)NCCC(=O)N2CCN(c3ccccn3)CC2)cc1`, the activation was 2.49%. Regarding `CCCCOc1ccc(CON(C(C)=O)C(C)=O)cc1Cl`, the activation was -9.39%. On to `CC(Sc1nnc2c(n1)C1CCC2(C)C1(C)C)C(=O)Nc1ccccc1` (stereo not drawn), for which the activation was -0.53%. With `CC1CCN(C(=O)c2ccc3c(=O)n4c(nc3c2)CCCCC4)CC1`, the activation is 14.7% (active). Turning to `COC(=O)c1ccc(CNC(=O)C2CCC(=O)N(Cc3cccc(F)c3)C2)cc1` (stereo not drawn), the activation was 2.75%. For the molecule `CN(CC(=O)NCCc1ccc(F)cc1)CC(=O)Nc1ccc(F)c(F)c1F`, the activation was 21.1% (active).

As for `CNCC(O)CN1CCN(c2ccccc2OC)CC1` (stereo not drawn), the activation is 19.7% (active). For the molecule `Cc1nc2sc(C(c3ccco3)N3CCOCC3)c(O)n2n1` (stereo not drawn), the activation is 31.4% (active). Take `COc1ccc2c(C)cc3nnnn3c2c1`: the activation was 5%. As to `O=C(O)C1CCCN1S(=O)(=O)c1ccc2c(c1)CCC2` (stereo not drawn), the activation is -5.21%. For the molecule `CCN1CN(Cc2ccccc2)CNC1=S`, the activation is 10.7%.
